Experimental data published in PubChem BioAssay (NCI).
This is part of a sample that, as a whole, favours compounds with a hit. Of some 83,000 tested, about 20% had one in any assay.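 Testing used 96-well plates and a 48-hour single-concentration exposure. Example: -40 means 40% of the starting cells died.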 The source made the active and inactive calls. The calls were made as follows: active = growth percent below 10; inactive = the rest.

Tested on: HCT-116 colon
Assay: NCI-60 one-dose screen, 48 h (100 = growth as untreated, 0 = no growth, -100 = all killed)
Settings: 10 µM unless noted

SMILES	growth
O=C1c2cc3c(cc2-c2c1c1cc(F)c(F)cc1c(=O)n2CCCn1ccnc1)OCO3	-12.8% (active)
O=C(Cn1cccc(Nc2ccccc2)c1=O)Nc1ccccc1	98.6% (inactive)
COc1cc(-c2nc3ccccc3[nH]2)ccc1OCc1nnc(-c2ccc(CC(C)C)cc2)o1	82% (inactive)
FC(F)(F)c1ccc(-c2cn3nc(-c4c[nH]c5ccc(Br)cc45)sc3n2)cc1	93.1% (inactive)

Tested on: HCC-2998 colon
Assay: as above
Settings: 10 µM unless noted

SMILES	growth
COc1ccc(/C=C/c2nc(-c3n[nH]c(=O)n3-c3ccccc3)c3ccccc3n2)cc1	112% (inactive)
COc1ccc(-c2n[nH]nc2-c2csc3ccccc23)cc1OC	72.1% (inactive)
CSc1nc(-c2cccc(NC(=O)CCl)c2)c(C#N)c(=O)n1C	116% (inactive)
Cc1cc(C)c2nc3nc(C)cc(C)c3c(N)c2c1	10.7% (inactive)
Cc1nn(-c2cc(=O)[nH]c3ccccc23)c(N)c1C#N	115% (inactive)
CCOC(=O)c1c(C(=O)OCC)c2cc(-c3ccn4c(C(=O)c5ccccc5)c(C(=O)OCC)c(C(=O)OCC)c4c3)ccn2c1C(=O)c1ccccc1	95.2% (inactive)
CNC(=O)c1cc(Oc2ccc(NC(=O)Nc3ccc(Cl)c(SC)c3)c(F)c2)ccn1	51.3% (inactive)
O=c1nc2oc3ccc4ccccc4c3cc-2s1	51.4% (inactive)
CN(C)C(=S)N=Nc1c(O)[nH]c2ccccc12	23.9% (inactive)
CC(=O)O[C@H]1CC[C@]2(C)[C@H]3CC=C4[C@@H]5CC(C)(C)CC[C@]5(C(=O)NCCNCCN)CC[C@@]4(C)[C@]3(C)CC[C@H]2C1(C)C	-92.1% (active)
O=C1c2cc3c(cc2-c2c1c1ccc(F)cc1c(=O)n2CCCNCCO)OCO3	-65.7% (active)
COc1cc(/C=C/C(=O)c2c(C)oc3nc[nH]c(=O)c23)cc(OC)c1OC	112% (inactive)
COC[C@H](C)n1c(C2CCOCC2)nc2cnc3cc(-c4c(C)noc4C)c(OC)cc3c21	56.6% (inactive)
Cn1cc(-c2nonc2-c2c[nH]c3ccc(F)cc23)c2cccnc21	91.8% (inactive)
COc1cc2c(cc1-c1c(C)noc1C)ncc1nc(C3CCOCC3)n([C@H](C)COC(F)F)c12	47.7% (inactive)
CC1=C[C@H]2c3c(c(O)c(O)c4oc5cc(O)ccc5c(=O)c34)[C@H](c3cc(O)c(O)c4oc5cc(O)ccc5c(=O)c34)[C@H]2C(C)(C)C1	75.4% (inactive)
COc1cc(-c2nn(-c3ccc(Br)cc3)cc2C(=O)O)ccc1O	108% (inactive)
COc1cc(C2CC(=O)c3ccccc3N2)cc(OC)c1OC (stereo not drawn)	109% (inactive)
CC1=NN(c2nc(-c3ccc(Cl)cc3)c(C#N)c(N3CCOCC3)n2)C(=O)C1	98.5% (inactive)
COCCNc1ccc2c3c(cccc13)C(=O)N(CCN(C)C)C2=O	28.6% (inactive)

SMILES	growth
CCOC(=O)c1cc(C(=O)c2ccc(O)c(O)c2)n2ccc(-c3ccn4c(C(=O)c5ccc(O)c(O)c5)cc(C(=O)OCC)c4c3)cc12	104% (inactive)
CCN=C1C=CC(=C(c2ccc(N)cc2)c2ccc(N(CC)CC)c(C)c2)C=C1	-4.16% (active)
COc1ccc(/C=C\c2cc(OC)c(OC)c(OC)c2)cc1OC(=O)c1cccc(Cn2cc(CCOC(=O)[C@H](N)Cc3cn(C)c4ccccc34)nn2)c1	20.7% (inactive)
Cc1cc(N2CCSCC2)nc(NC2CCCC(Nc3ccnc4cc(Cl)ccc34)C2)n1 (stereo not drawn)	-58.3% (active)
CSc1nc(NCCO)c(C#N)c(-c2cccc([N+](=O)[O-])c2)n1	102% (inactive)
Cc1ccc(C2=NN3C(C2)c2cc(Br)ccc2OC32CCN(Cc3ccccc3)CC2)o1 (stereo not drawn)	97.9% (inactive)
COc1ccc(/C=C(\C#N)C(=O)Nc2cccc(Nc3nc(SC)nc(-c4cccc([N+](=O)[O-])c4)c3C#N)c2)cc1OC	114% (inactive)
CCN(CC)CCCCNc1c2ccc(Cl)cc2nc2ccc(OC)cc12	-78.6% (active)
O=C(/C=C/c1cc(CN2CCOCC2)c(O)c2ncccc12)c1cc(CN2CCOCC2)c(O)c2ncccc12	37.2% (inactive)
COc1cc(-c2nc3ccccc3[nH]2)ccc1OCC(=O)N=Nc1c(O)[nH]c2ccc(Cl)cc12	-62.9% (active)
COc1ccc(-n2nc(C)c3c(Nc4ccc(NC(=O)Nc5cc(C(F)(F)F)ccc5F)cc4)ncnc32)cc1	21.2% (inactive)
COc1cc(-c2nc3cc(Cl)c(Cl)cc3[nH]2)ccc1OCC(=O)N=Nc1c(O)[nH]c2ccccc12	-91.1% (active)
CN(C)CCN1C(=O)c2cccc3c(N)ccc(c23)C1=O	48.1% (inactive)
Cc1nc2ccccc2n1C(=O)C[C@@H]1NC(=S)NC1=O	102% (inactive)
CCN(CC)c1ccc(-c2cc(-c3cc(OC)c(OC)c(OC)c3)nc(N3CCOCC3)c2C#N)cc1	29.9% (inactive)
O=C1c2cc3c(cc2-c2c1c1cc(F)c(F)cc1c(=O)n2CCCn1ccnc1)OCO3	13.5% (inactive)
O=C(Cn1cccc(Nc2ccccc2)c1=O)Nc1ccccc1	109% (inactive)
COc1cc(-c2nc3ccccc3[nH]2)ccc1OCc1nnc(-c2ccc(CC(C)C)cc2)o1	119% (inactive)
FC(F)(F)c1ccc(-c2cn3nc(-c4c[nH]c5ccc(Br)cc45)sc3n2)cc1	95.6% (inactive)
